Results filed as inconclusive are left out. A call without a number means that no potency is given here. Calls of active or inactive are those of the source. Calls come from the whole dose curve; as a rule, active = well fitted cell-killing curve with a large enough effect in the repeat runs; inconclusive = weak or mixed curves; inactive = flat fitted curve, though single readings scatter.

The assay can be described thus: qHTS assay to identify small molecule antagonists of the estrogen receptor beta (ER-beta) signaling pathway - cell viability counter screen (AID 1259382). Note: nearly all actives have a fitted effect of over 55% in size. The settings on record: ER-beta-UAS-bla HEK293T viability, CellTiter-Glo luminescence, 16 h; series mostly up to 92.4 µM. The text has this: U.S. Tox21 Program National Center for Advancing Translational Sciences [NCATS] NIH Chemical Genomics Center [NCGC] U.S. Environmental Protection Agency [EPA] National Institutes of Environmental Health Sciences [NIEHS] National Toxicology Program [NTP] U.S. Food and Drug Administration [FDA] Tox21 Assay Overview: Estrogen receptor (ER), a nuclear hormone receptor, plays an important role in development, metabolic homeostasis and reproduction. Two subtypes of ER, ER-alpha and ER-beta, have similar expression patterns with some uniqueness in both types. Endocrine disrupting chemicals (EDCs) and their interactions with steroid hormone receptors like ER causes disruption of normal endocrine function. To identify the compounds that inhibit ER signaling, an ER-beta-UAS-bla GripTite cell line (Life Technologies, Madison, WI, USA) containing a beta-lactamase reporter gene under the control of an UAS response element was used to screen Tox21 10K compound library. The cytotoxicity of the Tox21 compound library against the ER-beta-bla cell line was tested in parallel by measuring the cell viability using CellTiter-Glo assay in the same wells.
Tox21 Assay Protocol Summary: ER-beta-UAS-bla HEK293T cells were dispensed at 2,000 cells/4 uL of assay medium containing 2% charcoal stripped FBS per well into black wall/clear-bottom 1536-well plates using a Multidrop Combi (ThermoFisher Scientific, Waltham, MA) dispenser. After the assay plates were incubated at a 37C and 5% CO2 for 6 hr, 23 nL of compounds dissolved in DMSO, positive controls or DMSO only was transferred to the assay plate by a Pintool station (Kalypsys, San Diego, CA), followed by addition of 1 uL (1nM as final concentration) of 17-beta-estradiol (E2) in assay medium using a Flying Reagent Dispenser (FRD, Aurora Discovery, San Diego, CA). The plates were incubated at 37C and 5% CO2 for 16 hr. Then 1 uL of LiveBLAzer B/G FRET substrate was added using a Flying Reagent Dispenser, the plates were incubated at room temperature for 2 hours, and fluorescence intensity was measured by an Envision plate reader (PerkinElmer, Shelton, CT). For cell viability readout that measures cytotoxicity, 4 uL/well of CellTiter-Glo reagent was added into the assay plates using a FRD. After 30 min incubation at room temperature, the luminescence intensity in the plates was measured using a ViewLux (PerkinElmer) plate reader.
For orientation: Quantitative high-throughput screening tests each substance at several concentrations.
With `C/C(=N\NC(=O)Nc1cc(F)cc(F)c1)c1ncccc1C(=O)O`, the Potency result is “inactive”.

As to `O=C/C=C/c1ccco1`, the Potency result was “inactive”.

Turning to `NC1(c2ccccc2)CCCCC1`, the Potency entry is “inactive”.

As to `Oc1ccc2c3c1O[C@H]1[C@@H](O)C=C[C@H]4[C@@H](C2)NCC[C@@]341`, the Potency entry was “inactive”.

In the case of `Cc1ccc(-c2nc3ccc(C)cn3c2CC(=O)N(C)C)cc1`, the Potency result is “inactive”.

As to `N[C@@H]1C[C@H]1c1ccccc1`, the Potency result is “inactive”.

As for `CCCC[N+](=O)[O-]`, the Potency entry is “inactive”.

Take `C=CCC1(C(C)CC)C(=O)NC(=O)NC1=O` (stereo not given): the Potency result is “inactive”.

Turning to `CCOC(=O)c1ncn2c1CN(C)C(=O)c1c(I)cccc1-2`, the Potency result was “inactive”.

Regarding `C=C1CC[C@@]2(O)[C@H]3Cc4ccc(O)c5c4[C@@]2(CCN3CC2CC2)[C@H]1O5`, the Potency result was “inactive”.

Turning to `CCCCOC(C)=O`, the Potency result is “inactive”.

As to `CCC(C)C(C)(COC(N)=O)COC(N)=O` (stereo not given), the Potency result was “inactive”.

For `Cc1ccc2cc(C)ccc2c1`, the Potency entry was “inactive”.

As for `C=CCN1CC[C@]23CCCC[C@H]2[C@H]1Cc1ccc(O)cc13`, the Potency result was “inactive”.

Regarding `C=CC=O`, the Potency result is “inactive”.

Consider `CCN[C@H](C)Cc1cccc(C(F)(F)F)c1`, for which the Potency result was “inactive”.

Turning to `CC[C@H](N)c1ccccc1`, the Potency entry is “inactive”.

Consider `CCOC(=O)CC(SP(=S)(OC)OC)C(=O)OCC` (stereo not given), for which the Potency result was “inactive”.

On to `C#CC(C)(C)O`, for which the Potency entry is “inactive”.

With `CCN(CCO)CCO`, the Potency entry is “inactive”.

Turning to `NNC(N)=O`, the Potency result is “inactive”.

With `NCCOS(=O)(=O)O`, the Potency result is “inactive”.

Consider `N[C@@H](Cc1ccc(Oc2cc(I)c(O)c(I)c2)c(I)c1)C(=O)O`, for which the Potency entry is “inactive”.

Regarding `Cn1c(CCCC(=O)O)nc2cc(N(CCCl)CCCl)ccc21`, the Potency result is “inactive”.

On to `C[C@H](N)C(=O)c1ccccc1`, for which the Potency entry was “inactive”.

Take `CCCN1CCC[C@@H]2Cc3[nH]ncc3C[C@H]21`: the Potency result was “inactive”.

On to `NC(=O)OCCCc1ccccc1`, for which the Potency entry was “inactive”.

Take `CCNP(=S)(OC)O/C(C)=C/C(=O)OC(C)C` (stereo not given): the Potency entry is “inactive”.

On to `[O-][Br+2]([O-])O`, for which the Potency entry was “inactive”.

On to `Cc1cccc2sc3nncn3c12`, for which the Potency result is “inactive”.

Consider `CCOC1Oc2ccc(OS(C)(=O)=O)cc2C1(C)C` (stereo not given), for which the Potency result is “inactive”.

In the case of `CNC(=O)O/N=C(/CSC)C(C)(C)C`, the Potency result was “inactive”.

For `ClCC1CO1` (stereo not given), the Potency result is “inactive”.

On to `C[C@H]1CCCC(=O)CCC/C=C/c2cc(O)cc(O)c2C(=O)O1`, for which the Potency result was “inactive”.

As to `CCCC(C)(COC(N)=O)COC(N)=O`, the Potency entry was “inactive”.

For `COc1ccc(CN2CCNCC2)c(OC)c1OC`, the Potency entry was “inactive”.

As for `O=[N+]([O-])c1cccc(CCl)c1`, the Potency entry was “inactive”.

In the case of `N#CC(Br)(Br)C(N)=O`, the Potency entry is “inactive”.

For the compound `BrCCc1ccccc1`, the Potency result was “inactive”.

With `CCOP(=O)(CN(CCO)CCO)OCC`, the Potency result is “inactive”.

The values above are taken from PubChem BioAssay (Tox21).
